Assay outcomes: PubChem BioAssay, several laboratories
Sampled rows, rich in hits. Any-hit rate of the full collection: about 5%.
SENP7 inh = inhibitors of human SENP7 protease; Q9BQF6; recombinant SENP7, Z-RLRGG-aminoluciferin luminescence, 40 min; inhibition, % at 5 µM; 1.5% of 330,000 active;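 active means inhibition above about 50% at the single test dose, limit read from the data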;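 further: plate controls were DMSO with enzyme for no effect and no enzyme buffer wells for full effect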
EBI2 antag = antagonists of human EBI2 receptor | P32249 | EBI2 beta-arrestin recruitment, luminescence, 7a,25-OHC stimulated | inhibition, % at 5 µM | 0.81% of 360,000 active | AID 651636; in the data active means inhibition above about 38%;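 further: enzyme fragment complementation signal reports receptor beta-arrestin coupling in cells; 0% = agonist plus DMSO wells and 100% = wells without agonist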
Target sequence (P32249 whole entry, looked up, the tested form may be a part): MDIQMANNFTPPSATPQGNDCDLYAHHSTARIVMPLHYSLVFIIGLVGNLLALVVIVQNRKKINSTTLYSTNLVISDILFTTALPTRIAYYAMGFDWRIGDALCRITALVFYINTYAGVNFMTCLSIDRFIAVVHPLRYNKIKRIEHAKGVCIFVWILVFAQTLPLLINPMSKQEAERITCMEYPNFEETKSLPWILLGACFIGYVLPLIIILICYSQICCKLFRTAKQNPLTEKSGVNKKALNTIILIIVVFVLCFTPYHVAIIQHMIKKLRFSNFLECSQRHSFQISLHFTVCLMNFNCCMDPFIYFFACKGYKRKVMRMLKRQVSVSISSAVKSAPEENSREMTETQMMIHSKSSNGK
SENP6 inh = inhibitors of human SENP6 protease; AID 2599; Recombinant SENP6 catalytic domain, aminoluciferin luminescence; inhibition, % at 10 µM; Q9GZR1; 1.8% of 330,000 active;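 active means inhibition above about 50% at the single tested dose, limit read from the data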;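 further: plate controls were DMSO wells with enzyme for no effect and DMSO wells lacking enzyme for full effect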
SENP8 block-1 = blocks human SENP8 cleavage of Nedd8 substrate; recombinant SENP8, Nedd8 substrate fluorescence; inhibition, % at 20 µM; 0.64% of 360,000 active; Q96LD8; AID 602440; in the data active means inhibition mostly above about 40%, no sharp cut-off; inactive means mostly below about 27%
AHR activator = activates the human aryl hydrocarbon receptor | AHR-responsive luciferase reporter cells, luminescence | activation, % at 5 µM | 2.5% of 320,000 active | AID 2796; in the data active means activation above about 47%;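 further: 0% = vehicle wells and 100% = reference agonist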
SENP8 block-2 = inhibitors of human SENP8 protease; purified SENP8, Z-RLRGG-aminoluciferin cleavage, luminescence; inhibition, % at 10 µM; 1.2% of 330,000 active; AID 2540; in the data active means inhibition above about 50%
SENP8 conf = confirmation of human SENP8 protease inhibitors; Recombinant SENP8, Z-RLRGG-aminoluciferin luminescence, 60 min; inhibition, % at 12.5 µM; AID 488912; 40% of 6,200 active; shares compounds with SENP7 inh;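 active means mean inhibition across replicates above about 50%, limit read from the data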
SENP6 conf = human SENP6 inhibition, confirmed; shares compounds with SENP7 inh; recombinant SENP6, Z-RLRGG-aminoluciferin luminescence; inhibition, % at 12.5 µM; 58% of 6,200 active; AID 488915
SENP7 conf = confirmation of human SENP7 protease inhibitors; shares compounds with SENP7 inh; recombinant SENP7, Z-RLRGG-aminoluciferin luminescence, 40 min; inhibition, % at 12.5 µM; 69% of 6,200 active
Casp3 select = caspase-3 inhibition (SENP selectivity assay); shares compounds with SENP7 inh; purified caspase-3, Z-DEVD-aminoluciferin luminescence, 60 min; inhibition, % at 12.5 µM; 60% of 6,200 active; AID 488918;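 active means mean inhibition above about 50%, limit read from the data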;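 further: plate controls were enzyme with DMSO for no effect and wells without caspase-3 for full effect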
Target sequence (P42574 28-227 limits assumed): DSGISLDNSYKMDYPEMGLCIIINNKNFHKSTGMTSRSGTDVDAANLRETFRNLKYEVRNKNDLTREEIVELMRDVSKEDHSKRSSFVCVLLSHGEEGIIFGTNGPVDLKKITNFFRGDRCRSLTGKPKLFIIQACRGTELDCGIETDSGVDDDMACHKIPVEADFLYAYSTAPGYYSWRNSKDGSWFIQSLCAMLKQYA
SENP luc ctr = luminescence interference (SENP counter-screen) | inhibition, % at 12.5 µM | 39% of 6,200 active | Pre-incubated SENP8/Z-RLRGG-aminoluciferin, luciferase luminescence interference | shares compounds with SENP7 inh;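 active means mean inhibition above about 50% when retested at one dose, limit read from the data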;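 further: plate controls were DMSO wells with completed reaction for no effect and substrate without enzyme for full effect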
* marks the source's active call; other numbers are inactive results; i = inactive; x = not tested or not shown.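 How the source made its calls, unless noted: active means mean inhibition above about 50% in the one-dose retest (limit read from the data); inactive means the rest.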

SMILES	SENP7 inh	EBI2 antag	SENP6 inh	SENP8 block-1	AHR activator	SENP8 block-2	SENP8 conf	SENP6 conf	SENP7 conf	Casp3 select	SENP luc ctr
CC(C)(C)c1cc(NC(=O)c2ccco2)no1	71*	13	67*	9	6	32	53*	57*	86*	83*	56*
O=S1(=O)N[C@H](c2ccccc2)C[C@H](c2ccc(C(F)(F)F)cc2)O1	-11	24	-27	15	3	-18	x	x	x	x	x
Nc1cc(-c2ccc(Cl)cc2)nn1-c1ccccc1	63*	9	34	-2	-5	48	36	38	80*	53*	71*
COc1ccc(C)cc1NC(=O)c1cnc2scc(C)n2c1=O	x	3	x	-428	x	x	x	x	x	x	x
Clc1ccc(-c2nc(-c3cnccn3)no2)cc1	98*	4	96*	16	-7	90*	90*	93*	101*	97*	56*
Cc1cc(C(=O)Nc2nc3ccc(S(C)(=O)=O)cc3s2)c(C)o1	93*	7	96*	-31	8	41	34	89*	101*	94*	14
Cc1oc2ccc(OCc3ccc(Cl)cc3)cc2c1C(=O)O	-1	-6	78*	13	-2	59*	79*	80*	93*	66*	60*
O=C(Nc1ccc(F)cc1)c1cc2ccccc2o1	86*	14	86*	19	72*	76*	80*	82*	97*	86*	64*
CCOCCCNC1=C(Cl)C(=O)c2ccccc2C1=O	54*	2	75*	47*	40	47	5	33	2	5	4
CCC(Oc1ccccc1)C(=O)NCc1ccc(S(N)(=O)=O)cc1 (configuration not stated)	0	3	-20	13	-2	-2	x	x	x	x	x
CCOC(=O)Cn1c(=O)c(F)cn(Cc2ccc(OC)c([N+](=O)[O-])c2)c1=O	2	1	18	9	x	10	x	x	x	x	x
CC1=NN(C(N)=S)C(=O)C1N=Nc1ccccc1C(=O)O (configuration not stated)	3	-2	8	10	1	-7	x	x	x	x	x
O=C(Nc1ccccn1)c1onc2c1CCCC2	94*	0	87*	10	31	84*	9	90*	100*	95*	83*
CCOC(=O)n1c(=O)n(Cc2ccc(Cl)c(Cl)c2)c2ccccc21	-4	7	-36	28	-5	-8	x	x	x	x	x
C=CCNc1nc(C(=O)OCC(=O)NCc2ccccc2OC)cs1	-19	6	-15	-16	5	-15	x	x	x	x	x
COc1ccc(/C(N)=N/OC(=O)c2ccco2)cc1	24	-20	91*	17	-6	84*	89*	90*	98*	91*	86*
O=C(Nc1ccccc1C(=O)NCc1ccco1)c1ccccc1	-5	-5	-16	18	0	1	x	x	x	x	x
COc1cccc(C2C3=C(CCCC3=O)Nc3nc(-c4cc(OC)c(OC)c(OC)c4)nn32)c1 (configuration not stated)	9	0	-4	-22	31	0	x	x	x	x	x
N#Cc1ccc(NCC(=O)N2CCN(S(=O)(=O)c3ccccc3)CC2)cc1	-3	35	-21	12	0	2	x	x	x	x	x
COc1ccc(CC(=O)NNc2ncnc3c2cnn3-c2ccc(C)cc2)cc1	4	-14	-8	0	3	-11	x	x	x	x	x
Cc1ccc(/C=C2\SC(=S)N(CC(=O)Nc3cccnc3)C2=O)cc1	47	0	-1	31	5	-6	x	x	x	x	x
CC(C)N1CCC1(C)C(=O)Nc1cccc(C#N)c1 (configuration not stated)	x	-2	x	2	x	x	x	x	x	x	x
O=C(N/N=C/C=C/c1ccccc1)NC1CCCCC1	-4	13	-6	14	10	-9	x	x	x	x	x
CC(=O)c1ccc(NC(=O)c2noc3c2CCC3)cc1	18	-9	31	7	0	8	x	x	x	x	x
CCn1nccc1C(=O)Nc1ccc(C)c(C)c1	82*	3	70*	10	x	65*	69*	64*	91*	84*	75*
SMILES	SENP7 inh	EBI2 antag	SENP6 inh	SENP8 block-1	AHR activator	SENP8 block-2	SENP8 conf	SENP6 conf	SENP7 conf	Casp3 select	SENP luc ctr
O=C(/C=C/Nc1ccccc1)c1ccc(Oc2ncccn2)cc1	82*	13	76*	-294	-5	65*	29	58*	59*	82*	14
Cc1ccc2c(c1)NC(=O)c1cccnc1N2	34	2	52*	6	3	22	24	21	65*	63*	36
Cc1ccccc1Nc1nc(N)c2ccccc2n1	95*	-6	3	-230	2	91*	94*	95*	102*	97*	95*
COc1ccc(-c2csc(-c3ccccc3)n2)c(OC)c1	89*	17	93*	-79	37	84*	82*	91*	96*	74*	26
Clc1nssc1=Nc1nncs1	11	-3	18	19	6	5	x	x	x	x	x
COc1ccc(-c2noc(Cc3cccs3)n2)cc1	13	0	50*	19	-2	30	38	39	69*	28	28
COc1cccc(NC(=O)c2cc3ccccc3o/c2=N\O)c1	100*	-31	98*	18	0	96*	98*	99*	101*	96*	97*
CN1CCC(C)(C(=O)Nc2cccc(Oc3ccccc3)c2)C1 (configuration not stated)	x	-18	x	21	x	x	x	x	x	x	x
Nc1cccc(-c2nc3cc(S(=O)(=O)c4ccc5oc(-c6cccc(N)c6)nc5c4)ccc3o2)c1	-3	-2	-4	-263	15	-9	x	x	x	x	x
Cc1ccc(C)c(/C=C/C(=O)c2ccccc(=O)c2O)c1	x	6	x	10	4	x	x	x	x	x	x
O=c1oc(-c2cccs2)nc2sc3c(c12)CCCC3	89*	12	75*	-37	4	74*	47	49	46	70*	20
CCN(CC)c1ccc(S(=O)(=O)N2CCCCC2)cc1NC(=O)CN1C(=O)NC2(CCCC2)C1=O	5	-4	-23	3	-2	0	x	x	x	x	x
